± gives the standard deviation of the averaged measurements. Whole data set: some 33,000 sequences, median “E-score (rank enrichment, -0.5 to 0.5)” near -0.0043, cut for the highest 2% near 0.24. This is one part of a sample in which the highest values are shown more often than they occur.
Tested on: 2Sp-muMax20 (muMax20 with two 2,6-bis(methyl)pyridine Cys staples)
Experiment: PBM 8-mer E-score (E-score (rank enrichment, -0.5 to 0.5)); higher = stronger preferential binding
Method: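 Protein binding microarray (universal PBM chip covering all 10-mers in fixed probe flanks) with chemically synthesized human Max(13-93) bHLH-LZ analogs (not full-length Max) bearing noncanonical residues (hArg, Tha, Aib, Nle at 65) and aromatic Cys staples. Read-out per 8-mer (and its reverse complement): E-score (rank-based enrichment, -0.5 to 0.5) and Z-score of median probe intensity.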

Sequence | PBM 8-mer E-score
AAGCTGTA | 0.168 ± 0.027
AACAAAAA | -0.0104 ± 0.045
CAGATATA | 0.0905 ± 0.056
AATATCAC | 0.189 ± 0.038
ATATTAAC | 0.182 ± 0.0085
ATATGGGG | 0.239 ± 0.024
CTTAACTA | 0.092 ± 0.0028
CTTTTGTA | 0.0481 ± 0.15
GTGGTAAA | -0.0637 ± 0.0084
CATGGGGA | 0.124 ± 0.043
GCTGAGAA | -0.111 ± 0.028
TAATCCAA | 0.256 ± 0.031
CTTATAAG | 0.0331 ± 0.11
CACATTCG | 0.00422 ± 0.036
AAAAATAA | 0.0898 ± 0.087
CGAATCAG | -0.0839 ± 0.076
ACGGCTAA | -0.0509 ± 0.014
CGTCGGCA | -0.197 ± 0.056
CCCCTCCC | 0.311 ± 0.014
CCACCCCA | 0.254 ± 0.043
ACACGTGG | 0.3868 ± 0.00064
ACCACATC | -0.0798 ± 0.011
ATAATCTG | 0.123 ± 0.1
ACATGTTA | 0.3172 ± 0.0015
CTCGTCTC | -0.0179 ± 0.03

Sequence | PBM 8-mer E-score
CTCGTTAA | 0.0752 ± 0.0062
TGGGAGAA | 0.0249 ± 0.058
CATTATAG | 0.0091 ± 0.076
CATTTCAC | 0.0886 ± 0.049
ACGGGGCT | -0.148 ± 0.019
CGACGTGA | 0.063 ± 0.051
ATGAGGGG | 0.24 ± 0.05
GAAACATC | -0.0525 ± 0.05
ATGAAAGA | 0.095 ± 0.12
GATAATGA | 0.00488 ± 0.095
AATGTGGT | 0.0284 ± 0.063
AATAAAAT | 0.103 ± 0.12
AATGTAAA | 0.311 ± 0.014
GGCCCCAA | 0.00781 ± 0.067
ATCGAGAC | -0.161 ± 0.025
GATTCAAA | 0.0206 ± 0.051
CTATATCA | 0.24 ± 0.0079
GAAATCAA | 0.0712 ± 0.019
AAACGTGT | 0.077 ± 0.06
CATAATAC | 0.249 ± 0.028
ACTGTAGG | 0.0115 ± 0.027
CCCAACAC | 0.00365 ± 0.023
CCCCAGTC | 0.0489 ± 0.031
ATTGTATG | 0.135 ± 0.036
GTATAAAA | 0.278 ± 0.035

Sequence | PBM 8-mer E-score
CTACCCTC | 0.0414 ± 0.062
AATTATCT | 0.235 ± 0.023
CAAGTATA | 0.142 ± 0.1
CGATATAC | 0.0494 ± 0.11
AACATGCA | 0.205 ± 0.17
CATTACCC | 0.0244 ± 0.022
AAGCCAGT | -0.0999 ± 0.034
AATAAATA | 0.0526 ± 0.066
AGGAATAA | 0.0163 ± 0.077
CCAAGGGG | -0.104 ± 0.046
GGTCGGGA | -0.25 ± 0.0058
GATGCCCC | -0.0212 ± 0.099
CGGGTATA | 0.0393 ± 0.086
TGCCCAAA | -0.0856 ± 0.086
GACGTGGC | 0.0114 ± 0.026
CCCGTGAG | -0.225 ± 0.016
GATCGGTA | 0.0193 ± 0.038
AGTAGAAC | 0.0268 ± 0.014
ATGTACTA | 0.258 ± 0.061
CGACATGC | 0.0468 ± 0.0062
CGCCCACA | 0.216 ± 0.018
ACCTGGTA | -0.129 ± 0.0054
AACCCCGA | 0.0376 ± 0.019
AGACCAAC | -0.0312 ± 0.013
ATAGACTC | 0.154 ± 0.021

Sequence | PBM 8-mer E-score
AAGTTCTA | 0.0127 ± 0.022
CACGATCG | -0.0926 ± 0.084
AAAATGAA | 0.135 ± 0.0098
AGCATTAG | 0.0579 ± 0.1
CAAATGCA | 0.064 ± 0.011
CAAGCGCA | 0.245 ± 0.058
TCACCACA | 0.209 ± 0.055
GGTTCAAC | -0.145 ± 0.05
AGACAATA | 0.268 ± 0.026
CTTATCAC | 0.00992 ± 0.026
GAAAATTA | 0.291 ± 0.063
ACGTCCCG | -0.326 ± 0.046
GAACGAAC | -0.022 ± 0.033
CGCCCCAC | 0.303 ± 0.0035
AGCCTAAT | 0.0715 ± 0.12
CATTTTAA | 0.167 ± 0.029
CATTCGCA | 0.0276 ± 0.0019
CGTAACGA | 0.0392 ± 0.11
ATATGAGC | 0.148 ± 0.011
ATAACACG | 0.269 ± 0.011
CGTCTTTA | 0.0497 ± 0.034
ATGCATAC | 0.258 ± 0.12
CCATGCGA | 0.0984 ± 0.026
ACTATAAG | 0.147 ± 0.011
AAATTATC | 0.199 ± 0.084

Sequence | PBM 8-mer E-score
CCTCCCAA | 0.0742 ± 0.037
GCGCACTA | 0.0235 ± 0.033
ATGAGGGC | 0.115 ± 0.015
ACTTTCCC | -0.0248 ± 0.091
CTAACATC | 0.0136 ± 0.022
CCGCACCG | -0.232 ± 0.037
AAATATAG | 0.148 ± 0.036
CAGCACTC | 0.0109 ± 0.049
CTTATCGA | 0.0942 ± 0.054
ATTTACGA | 0.0937 ± 0.12
AGTCACGA | -0.0662 ± 0.009
GCACGTGA | 0.29 ± 0.034
GATTAAGA | -0.00249 ± 0.0063
ACAAGGGG | 0.0199 ± 0.047
AATCGCAG | 0.142 ± 0.046
AATAGTCA | 0.109 ± 0.0063
ATTGGGGC | 0.253 ± 0.019
GGTGTGTA | 0.0384 ± 0.034
TACGTGAA | 0.0426 ± 0.043
CATGGGCG | -0.0275 ± 0.017
ATATAACC | 0.134 ± 0.069
GCGTGCAC | 0.204 ± 0.017
GACCGACA | -0.18 ± 0.052
AACGCGCA | 0.0173 ± 0.051
ATTACAGC | -0.033 ± 0.008

Sequence | PBM 8-mer E-score
AAACTTGA | 0.17 ± 0.089
CCATTGTA | 0.214 ± 0.022
CCCCTTTA | 0.1759 ± 0.0016
AATGCTTC | 0.126 ± 0.0042
TACTATAA | 0.261 ± 0.011
ACGTGACC | 0.149 ± 0.063
ATGTAATA | 0.278 ± 0.0077
ATTATGTA | 0.252 ± 0.063
AATTATAA | 0.3 ± 0.026
CAGCGTGG | 0.039 ± 0.028
CAGCGGGG | -0.157 ± 0.043
TATGTACA | 0.25 ± 0.028
AAAGTATA | 0.236 ± 0.03
CTGGTAGC | -0.131 ± 0.011
AACTATAC | 0.114 ± 0.06
ACAATACT | 0.204 ± 0.069
ATAACAAG | 0.221 ± 0.044
CAAGCCAC | -0.143 ± 0.044
ATGTTAAC | 0.322 ± 0.023
AGTAATAG | 0.254 ± 0.02
AACGTGCA | 0.149 ± 0.025
CGCGTGAC | 0.286 ± 0.036
CGTACACG | 0.134 ± 0.035
GATCTATA | -0.0283 ± 0.079
ATCACCAC | 0.276 ± 0.0035

Sequence | PBM 8-mer E-score
GTCAAATA | 0.163 ± 0.093
CCTTTTTA | -0.0668 ± 0.03
CCGGGAAA | -0.0853 ± 0.032
GACAATAA | 0.188 ± 0.0055
ATCAACTC | 0.0114 ± 0.058
CACGCGAC | 0.277 ± 0.013
TCAGGTCA | -0.126 ± 0.038
AAGGCCTT | 0.293 ± 0.052
CTCTTCCA | -0.0254 ± 0.029
CGCATGCG | 0.286 ± 0.02
ATAAATAG | 0.191 ± 0.021
CAGTCTAG | -0.117 ± 0.05
CCCCTCCG | -0.0068 ± 0.12
GCACGTTA | 0.113 ± 0.039
CCCCCTCC | -0.0372 ± 0.049
CAAGTGTG | 0.119 ± 0.073
ACGTGGAA | 0.188 ± 0.014
GTGGGATA | 0.292 ± 0.047
CTGGATCA | -0.158 ± 0.033
AAGACTAA | 0.0726 ± 0.081
GGGTGAAC | -0.0445 ± 0.0025
CACCTTTA | -0.0135 ± 0.041
CGGCTCAG | -0.245 ± 0.011
